The results in this text go back to PubChem BioAssay.

For orientation: inhibition means the drop in the measured response relative to a control, in per cent.

Assay [1] in a line: antimalarial activity against Dd2 strain (AID 2302;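 active = growth inhibition above 50% at the single 2 µM test dose, taken to imply half-maximal potency below 2 µM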;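 note: 0% = DMSO untreated growth and 100% = chloroquine plus artemisinin killed control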). As to conditions: P. falciparum Dd2 in RBCs, LDH growth readout, 72 h; at 2 µM; active compounds read high.
A short description of assay [2]: HepG2 cytotoxicity, primary screen, cytotoxicity control for P. falciparum antimalarial project, cell-based, ATP luminescence (AID 2303;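 active = inhibition above 50%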;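 note: 0% = DMSO wells and 100% = digitonin-killed cells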). As to conditions: HepG2 viability, 24-48 h, at 10 µM, active compounds read high.
For assay [3], the target named is L-lactate dehydrogenase (Plasmodium falciparum (isolate CDC / Honduras)) (UniProt Q27743). The assay is described as follows: PfLDH activity inhibition – cell lysate, 3D7 strain, counter-screen for P. falciparum growth inhibition project (AID 2304).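 Note: 0% = vehicle and 100% = reference inhibitor.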 The following applies: P. falciparum 3D7 crude extract, LDH APAD/NBT absorbance; at 2 µM; active compounds read high. For orientation: A counterscreen serves to expose hits that act by an unwanted route or on another target.
L-lactate dehydrogenase (Plasmodium falciparum (isolate CDC / Honduras)), sequence (Q27743 whole entry, looked up): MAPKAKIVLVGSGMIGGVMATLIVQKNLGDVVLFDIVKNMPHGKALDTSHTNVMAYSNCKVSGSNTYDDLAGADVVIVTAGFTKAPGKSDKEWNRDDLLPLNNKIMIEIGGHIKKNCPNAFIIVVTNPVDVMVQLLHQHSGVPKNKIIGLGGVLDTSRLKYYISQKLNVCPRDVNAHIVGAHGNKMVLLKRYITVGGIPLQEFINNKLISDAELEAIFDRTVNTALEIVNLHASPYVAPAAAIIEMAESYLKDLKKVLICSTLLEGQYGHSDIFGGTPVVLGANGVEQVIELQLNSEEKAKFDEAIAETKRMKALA

Assay [4] can be described thus: inhibition of 3D7 malaria parasite growth – strain 3D7 (AID 2306).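 Note: 0% = DMSO wells and 100% = chloroquine plus artemisinin control wells.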 The following applies: P. falciparum 3D7 erythrocytic growth, LDH absorbance, 72 h; at 2 µM; active compounds read high.
Assay [5] addresses Calcium-dependent protein kinase 1 (Plasmodium falciparum (isolate 3D7)) (UniProt P62344). Put plainly: PfCDPK1 kinase inhibitors, biochemical, TCAMS library (AID 1159585; cut-off not given, nearly all actives have IC50 up to about 0.98 µM;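 note: inhibitors leave more ATP so luminescence rises with inhibition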). As to conditions: recombinant PfCDPK1, Kinase-Glo ATP depletion luminescence. On the technique in general: In Kinase-Glo more light means more ATP remaining.
For assay [6], the target named is Plasmodium falciparum protein kinase 6 (PK6, PF3D7_1337100) (UniProt Q8IDW1). Put plainly: PfPK6 kinase inhibitors, biochemical, TCAMS library (AID 1159586). The following applies: recombinant PfPK6, Kinase-Glo ATP depletion luminescence.
Plasmodium falciparum protein kinase 6 (PK6, PF3D7_1337100), sequence (Q8IDW1 1-305): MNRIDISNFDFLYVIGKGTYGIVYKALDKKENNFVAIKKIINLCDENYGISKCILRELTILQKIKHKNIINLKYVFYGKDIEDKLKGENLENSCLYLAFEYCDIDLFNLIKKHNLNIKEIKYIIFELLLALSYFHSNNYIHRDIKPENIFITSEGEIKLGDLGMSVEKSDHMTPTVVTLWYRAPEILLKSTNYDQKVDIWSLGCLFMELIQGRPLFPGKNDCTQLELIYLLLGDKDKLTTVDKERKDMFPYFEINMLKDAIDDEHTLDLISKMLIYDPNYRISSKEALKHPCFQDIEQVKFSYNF
The target in assay [7] is Protein kinase 7 (PK7), Plasmodium falciparum 3D7 (PF3D7_0213400) (UniProt Q7YTF7). Put plainly: inhibition of Plasmodium PK7 catalytic activity – biochemical, TCAMS antimalarial set, Kinase-Glo luminescence (AID 1159587). The following applies: recombinant PfPK7, Kinase-Glo ATP depletion luminescence.
Protein kinase 7 (PK7), Plasmodium falciparum 3D7 (PF3D7_0213400), sequence (Q7YTF7 1-343): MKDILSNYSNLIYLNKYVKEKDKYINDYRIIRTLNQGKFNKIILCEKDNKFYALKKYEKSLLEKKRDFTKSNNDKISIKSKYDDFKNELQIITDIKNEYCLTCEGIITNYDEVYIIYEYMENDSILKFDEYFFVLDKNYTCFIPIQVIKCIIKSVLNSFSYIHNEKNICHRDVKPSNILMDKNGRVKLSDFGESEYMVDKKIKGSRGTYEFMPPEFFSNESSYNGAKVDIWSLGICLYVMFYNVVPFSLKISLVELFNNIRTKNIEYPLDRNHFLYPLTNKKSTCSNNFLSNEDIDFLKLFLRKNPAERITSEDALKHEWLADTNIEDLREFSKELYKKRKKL
Assay [8] has as its target Calcium-dependent protein kinase 4 (Plasmodium falciparum (isolate 3D7)) (UniProt Q8IBS5). Put plainly: PfCDPK4 kinase inhibitors, biochemical, TCAMS library (AID 1159588; cut-off not given, nearly all actives have IC50 up to about 0.91 µM). The following applies: recombinant PfCDPK4, Kinase-Glo ATP depletion luminescence.

Values without a mark were called inactive. For part of these data: Measured potencies and affinities stand elsewhere. The source made the active and inactive calls. Unless noted, the rule behind the calls is not given here.

Calcium-dependent protein kinase 1 (Plasmodium falciparum (isolate 3D7)), sequence (P62344 whole entry, looked up): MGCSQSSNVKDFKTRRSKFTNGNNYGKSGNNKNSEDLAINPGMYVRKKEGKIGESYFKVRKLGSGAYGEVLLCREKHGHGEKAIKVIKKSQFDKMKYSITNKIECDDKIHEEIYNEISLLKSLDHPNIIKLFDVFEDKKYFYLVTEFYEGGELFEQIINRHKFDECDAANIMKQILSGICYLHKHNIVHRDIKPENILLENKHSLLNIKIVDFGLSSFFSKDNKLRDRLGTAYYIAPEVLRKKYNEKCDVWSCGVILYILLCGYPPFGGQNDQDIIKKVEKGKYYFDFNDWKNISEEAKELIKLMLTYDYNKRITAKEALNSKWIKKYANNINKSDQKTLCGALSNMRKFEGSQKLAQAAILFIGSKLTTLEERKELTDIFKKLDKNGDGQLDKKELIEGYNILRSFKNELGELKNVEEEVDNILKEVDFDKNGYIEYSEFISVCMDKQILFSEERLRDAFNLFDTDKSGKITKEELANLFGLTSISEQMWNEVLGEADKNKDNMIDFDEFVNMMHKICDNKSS
Calcium-dependent protein kinase 4 (Plasmodium falciparum (isolate 3D7)), sequence (Q8IBS5 whole entry, looked up): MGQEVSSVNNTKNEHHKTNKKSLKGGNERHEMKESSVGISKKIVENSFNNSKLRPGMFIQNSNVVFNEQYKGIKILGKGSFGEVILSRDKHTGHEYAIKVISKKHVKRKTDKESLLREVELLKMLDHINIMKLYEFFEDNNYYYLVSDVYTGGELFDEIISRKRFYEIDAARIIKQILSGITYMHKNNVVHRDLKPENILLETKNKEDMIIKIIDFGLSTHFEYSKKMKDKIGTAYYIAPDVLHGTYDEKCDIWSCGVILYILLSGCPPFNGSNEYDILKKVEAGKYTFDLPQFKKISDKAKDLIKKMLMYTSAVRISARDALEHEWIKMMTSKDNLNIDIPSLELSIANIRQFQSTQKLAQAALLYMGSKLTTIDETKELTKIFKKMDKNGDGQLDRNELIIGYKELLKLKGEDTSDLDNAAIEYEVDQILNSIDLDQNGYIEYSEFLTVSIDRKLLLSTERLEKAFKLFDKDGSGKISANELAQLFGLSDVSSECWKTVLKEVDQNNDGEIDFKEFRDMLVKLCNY

Consider `Cc1c(Cc2ccc(F)cc2)c(Cl)nc2nc(N)nc(N)c12`, for which the growth inhibition in assay [1] was 1%; in assay [4], 92% (active). Further, the inhibition in assay [2] is 66% (active); in assay [3], -2%. The outcome in assay [5], in assay [6], in assay [7] and in assay [8] was inactive.
For `CCCc1cc(NC2CCN(C)CC2)nc(Nc2ccc(F)cc2)n1`, the values for the growth inhibition in assay [1] and in assay [4] were 16% and 95% (active), respectively. Besides, the inhibition in assay [2] is 20%; in assay [3] it was -7%. Also, the outcome in assay [5], in assay [6], in assay [7] and in assay [8] was inactive.
Regarding `COc1ccc2ncc(F)c(CCN3CCC(NCc4cc(Br)c5c(c4)OCCO5)CC3)c2n1`, the growth inhibition in assay [1] was 94% (active); in assay [4], 100% (active). Further, the inhibition in assay [2] is 26%; in assay [3], -2%. For the same compound, the outcome in assay [5], in assay [6], in assay [7] and in assay [8] was inactive.
